Reference: PubChem BioAssay

Tested on: Plasmodium falciparum Sir2 (PF13_0152, Sir2A)
Assay: pfSir2 binders on small-molecule microarrays, primary screen, biochemical, small-molecule microarray, 635 nm fluorescence (AID 1098);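 further: score merges spot fluorescence intensity with its signal-to-noise ratio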
Conditions: small-molecule microarray binding, fluorescence 635 nm; higher = more signal

Q: For C[C@@H]1NC(=O)[C@@]23C(=O)N[C@@H](Cc4ccccc4)C2[C@H](C)[C@@]2(C)O[C@H]2C3/C=C/C/C=C\CNC(=O)[C@@H]2CCCN2C1=O (stereo partly specified), which composite z-score is on record?
A: The composite z-score was 0.685.

Q: For COCCOC(=O)N1C(=O)[C@@]2(c3cc(C#Cc4ccc(OC)cc4)ccc31)[C@H](C(=O)Nc1nc3ccccc3s1)[C@H]1C(=O)O[C@H](c3ccccc3)[C@H](c3ccccc3)N1[C@@H]2c1ccc(O)cc1, which composite z-score is on record?
A: The composite z-score was 1.48.

Q: For CN(C)C(=O)C1N=C(c2ccc(OCCCO)cc2)N(c2ccccc2)O1 (stereo unspecified), which composite z-score is on record?
A: The composite z-score was 1.22.

Q: For O=C(NCC(F)(F)F)[C@@H]1c2ccccc2C(=O)N(Cc2ccc(OC(F)(F)F)cc2)[C@H]1c1ccc(CO)cc1, which composite z-score is on record?
A: Its composite z-score is 1.16.

Q: For [N-]=[N+]=Nc1ccccc1[C@H]1OC(c2ccc(OCCCO)cc2)=N[C@@]1(Cc1ccccc1)C(=O)N1CCCCC1, which composite z-score is on record?
A: The composite z-score was 0.813.

Tested on: not listed separately
Assay: small-molecule microarray binders of probe aDKK1, primary screen, biochemical, biotinylated probe, 635/667 nm fluorescence (AID 1099);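 further: score merges 667nm spot fluorescence with signal to noise across triplicate slides; reference of the scale not given here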
Conditions: higher = more signal

Q: For COCCOC(=O)N1C(=O)[C@@]2(c3cc(C#CC4=CCCCC4)ccc31)[C@H](c1ccccc1OCCO)N1[C@H](c3ccccc3)[C@H](c3ccccc3)OC(=O)[C@H]1[C@@H]2C(=O)Nc1nc2ccccc2s1, which composite z-score is on record?
A: Its composite z-score is -0.148.

Q: Which composite z-score does the source give for CCCNC(=O)[C@@H]1c2ccccc2C(=O)N(C(C)C)[C@H]1c1ccc(CO)cc1 here?
A: The composite z-score was 0.02.

Q: For CCCCO[C@H]1C[C@H]2C(I)=C[C@@H]1C(=O)[C@]21CO1, which composite z-score is on record?
A: The composite z-score was -0.37.

Q: With CC(C)(C)OC(=O)CC[C@]1(C(=O)NCC(O)CO)N=C(c2ccc(OCCCO)cc2)O[C@H]1c1ccccc1 (stereo partly specified) as the compound, how does the composite z-score read?
A: The composite z-score was 1.1.

Q: Which composite z-score does the source give for C=CC[C@]1(C(=O)O)COC(c2ccc(OCCCO)cc2)=N1 here?
A: The composite z-score was -0.133.

Q: With CN1C(=O)C2C=CC(C(O)c3ccccn3)N(N(c3ccccc3)c3ccccc3)C2C1=O (stereo unspecified) as the compound, how does the composite z-score read?
A: Its composite z-score is -0.16.

Q: Which composite z-score does the source give for [N-]=[N+]=NCc1ccccc1C[C@@]1(C(=O)N2CCOCC2)N=C(c2ccc(OCCCO)cc2)O[C@@H]1c1ccccc1 here?
A: Its composite z-score is 0.881.

Q: For CC(=O)NCCCC[C@@H]1NC(=O)[C@@H]2C[C@H](C(=O)NCCCC[N+](C)(C)C)[C@H](c3ccc(O)cc3)N2C1=O, which composite z-score is on record?
A: Its composite z-score is -0.151.

Q: For C[C@H]1NC(=O)[C@@]23C(=O)N[C@@H](Cc4ccccc4)C2[C@H](C)[C@@]2(C)O[C@H]2C3/C=C/C/C=C\CNC(=O)[C@H](Cc2ccccc2)NC1=O (stereo partly specified), which composite z-score is on record?
A: The composite z-score was -0.354.

Q: With [N-]=[N+]=Nc1ccccc1C[C@]1(C(N)=O)N=C(c2ccc(OCCCO)cc2)O[C@H]1c1ccccc1N=[N+]=[N-] as the compound, how does the composite z-score read?
A: Its composite z-score is 0.504.

Q: With O=C1O[C@@H](c2ccccc2)[C@@H](c2ccccc2)N2[C@@H](c3ccc(O)cc3)[C@]3(C(=O)Nc4ccc(C#CC5=CCCCC5)cc43)[C@@H](C(=O)NC[C@H](O)c3ccccc3)[C@H]12 as the compound, how does the composite z-score read?
A: Its composite z-score is 0.603.

Q: For CCOC(=O)C1=CC[C@@H](c2ccccc2C(F)(F)F)N(S(=O)(=O)c2ccc(C)cc2)[C@H]1c1ccc(C#N)cc1, which composite z-score is on record?
A: Its composite z-score is 0.648.

Q: With O[C@@H](Cc1ccccc1)[C@@H](/C=C/C1CC1)N(CC#Cc1ccccc1)Cc1cccc(Cl)c1 as the compound, how does the composite z-score read?
A: The composite z-score was 0.232.

Q: For CN(C)CCCCNC(=O)[C@@H]1C[C@@H]2C(=O)N[C@@H](Cc3ccccc3)C(=O)N2[C@@H]1c1cccc(OCCO)c1, which composite z-score is on record?
A: Its composite z-score is 0.0115.

Q: For COc1ccc([Si](C)(C)[C@@H]2[C@@H](CC(=O)N(CCO)Cc3ccccc3)O[C@]3(C(=O)N(c4ccccc4)c4ccccc43)[C@H]2C)cc1, which composite z-score is on record?
A: Its composite z-score is -0.262.

Q: Which composite z-score does the source give for CC=CC(O)C1C=CC2C(=O)N(c3ccccc3)C(=O)C2N1Nc1ccccc1F (stereo unspecified) here?
A: The composite z-score was 1.24.

Q: For C=CC1c2cc(O)c(OC)cc2CCN1Cc1cc2c(cc1Br)OCO2 (stereo unspecified), which composite z-score is on record?
A: Its composite z-score is 0.276.

Q: Which composite z-score does the source give for CC(C)C(CO)N1C(=O)[C@@H]2C3C(=O)OCCC/C=C\[C@H]3OC23C=CCN(C(C)(C)C)C(=O)[C@@H]13 (stereo partly specified) here?
A: Its composite z-score is -0.456.

Q: Which composite z-score does the source give for [N-]=[N+]=NCc1ccccc1C[C@@]1(C(=O)N2CCCCC2)N=C(c2ccc(OCCCO)cc2)O[C@@H]1c1ccccc1 here?
A: Its composite z-score is 0.542.

Q: For O=C1C[C@@](C(=O)NCCN2CCOCC2)(c2ccc([N+](=O)[O-])cc2)[C@@H](c2ccc(CO)cc2I)N1C1CCCCC1, which composite z-score is on record?
A: Its composite z-score is -0.0973.

Q: With COC(=O)c1c(CC[C@@H](CO)NC(=O)N2CCC[C@H]2Cn2cc(Cc3ccccc3)nn2)oc(C(C)=O)c1C(=O)OC as the compound, how does the composite z-score read?
A: Its composite z-score is -0.0956.

Q: With O=C1NC(=O)C2C1C=CC(C(O)c1cccc3ccccc13)N2Nc1ccc(Cl)cc1Cl (stereo unspecified) as the compound, how does the composite z-score read?
A: The composite z-score was 0.911.

Q: Which composite z-score does the source give for N#Cc1ccc(C(O)C2C=CC3C(=O)N(c4ccccc4)C(=O)C3N2Nc2ccccc2)cc1 (stereo unspecified) here?
A: Its composite z-score is 0.759.

Q: Which composite z-score does the source give for COC(=O)[C@@]1(Cc2ccc(OC)cc2)[C@H]2c3cc(C(=O)N(C)C)n(C[C@H](O)CO)c3C[C@H]2CN1C(=O)c1ccccc1 here?
A: Its composite z-score is 1.76.

Q: For COc1cc(OC)c(C(O)C2C=CC3C(=O)N(c4ccccc4)C(=O)C3N2Nc2ccccc2)cc1Br (stereo unspecified), which composite z-score is on record?
A: The composite z-score was 0.184.

Q: Which composite z-score does the source give for COCCCNC(=O)[C@@]1(Cc2ccccc2N=[N+]=[N-])N=C(c2ccc(OCCCO)cc2)O[C@H]1c1ccccc1 here?
A: Its composite z-score is 0.231.

Q: With C=C(C)C1CCC(C(O)C2C=CC3C(=O)N(C)C(=O)C3N2N2CCCCC2)CC1 (stereo unspecified) as the compound, how does the composite z-score read?
A: The composite z-score was 0.145.

Q: Which composite z-score does the source give for Cc1ccc(S[C@]2(C(=O)O)CC(=O)N(C3Cc4ccccc4C3)[C@@H]2c2ccc(CO)cc2)cc1 here?
A: The composite z-score was 0.526.

Q: Which composite z-score does the source give for O=C1C2C=CC(C(O)c3ccc(Br)cc3)N(Nc3ccccc3F)C2C(=O)N1c1ccccc1 (stereo unspecified) here?
A: The composite z-score was 0.0952.

Q: For CC(C)(C)N1CC=CC23O[C@@H]4C=CCCOC(=O)C4[C@H]2C(=O)N(CCO)[C@@H]3C1=O (stereo partly specified), which composite z-score is on record?
A: The composite z-score was -0.106.

Q: With C=CCNC(=O)[C@H]1[C@@H]2C(=O)O[C@@H](c3ccccc3)[C@@H](c3ccccc3)N2[C@@H](c2ccc(O)cc2)[C@]12C(=O)N(C(=O)OCCOC)c1ccccc12 as the compound, how does the composite z-score read?
A: Its composite z-score is -0.689.

Q: Which composite z-score does the source give for C[C@@H]1NC(=O)[C@@]23C(=O)N[C@@H](Cc4ccccc4)C2[C@H](C)[C@@]2(C)O[C@H]2C3/C=C/C/C=C\CNC(=O)[C@@H]2CCCN2C1=O (stereo partly specified) here?
A: Its composite z-score is -0.33.

Q: With COCCOC(=O)N1C(=O)[C@@]2(c3cc(C#Cc4ccc(OC)cc4)ccc31)[C@H](C(=O)Nc1nc3ccccc3s1)[C@H]1C(=O)O[C@H](c3ccccc3)[C@H](c3ccccc3)N1[C@@H]2c1ccc(O)cc1 as the compound, how does the composite z-score read?
A: The composite z-score was 0.166.

Q: For CN(C)C(=O)C1N=C(c2ccc(OCCCO)cc2)N(c2ccccc2)O1 (stereo unspecified), which composite z-score is on record?
A: Its composite z-score is 0.0309.

Q: For O=C(NCC(F)(F)F)[C@@H]1c2ccccc2C(=O)N(Cc2ccc(OC(F)(F)F)cc2)[C@H]1c1ccc(CO)cc1, which composite z-score is on record?
A: Its composite z-score is -0.113.

Q: For [N-]=[N+]=Nc1ccccc1[C@H]1OC(c2ccc(OCCCO)cc2)=N[C@@]1(Cc1ccccc1)C(=O)N1CCCCC1, which composite z-score is on record?
A: The composite z-score was 1.04.
